Experiment [1] can be described thus: qHTS assay to identify small molecule inhibitors of chordoma cells - UCH-1 (AID 1259355). Note: nearly all actives have a fitted effect of over 55% in size. Note: potency is the fitted concentration of half-maximal effect. The settings on record: UCH-1 chordoma viability, CellTiter-Glo, 48 h, combination, with auranofin plus four topoisomerase inhibitors; series mostly up to 46.1 µM. The gist of the method:
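Screening used approved and investigational drugs in 15-point titration against 800 seeded cells per well. A fixed combination of auranofin with camptothecin, doxorubicin, rubitecan and topotecan followed compound addition, and growth was scored by CellTiter-Glo after 48hr.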
Background: qHTS replaces the single test concentration by a dilution series.

A short description of experiment [2]: qHTS assay to identify small molecule inhibitors of chordoma cells - UCH-2 (AID 1259356). The settings on record: UCH-2 chordoma viability, CellTiter-Glo ATP luminescence, 48 h; series mostly up to 46.1 µM.
Experiment [3] in a line: P-glycoprotein substrates identified in KB-3-1 adenocarcinoma cell line, qHTS therapeutic library screen (AID 1346986). Note: nearly all actives have a fitted effect of over 60% in size.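 Note: potency is the fitted concentration of half-maximal effect; potency is for cytotoxicity meaning loss of cell viability.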 The note with it: KB-3-1 parental cells viability, CellTiter-Glo, 72 h; series mostly up to 44.5 µM. The gist of the method: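 Viability by CellTiter-Glo after 72 h compound exposure at 37 degree C, 5% CO2. Cytotoxic call: curve class -1.1 to -2.4, maximum response >50%, AC50 < 10 uM, compared across KB-3-1 and P-gp-overexpressing KB-8-5-11.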

Experiment [4] is described as follows: Identifying Small Molecule Inhibitors of Pancreatic Cancer Stem Cells (SN12C, Adherent) (AID 1259358).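 Note: cell survival measured after 48 h of compound exposure.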 Note: potency is the fitted concentration of half-maximal effect. The settings on record: viability/growth inhibition; series mostly up to 46.1 µM. The gist of the method:
(§1)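 Monolayer and spheroid cultures are compared. Spheroids form over 14 days in stem cell medium on hydrogel-coated low-attachment plates, then are exposed to compound for 48 h before CellTiter-Glo luminescence.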

Experiment [5] in a line: Identifying Small Molecule Inhibitors of Pancreatic Cancer Stem Cells (A278, Adherent) (AID 1259361).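 Note: viability read after 48 h compound exposure; nearly all actives have a fitted effect of over 35% in size.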 The note with it: series mostly up to 46.1 µM. An outline of the steps:
as §1

Experiment [6] is described as follows: Identifying Small Molecule Inhibitors of Pancreatic Cancer Stem Cells (A2780, Spheroid) (AID 1259357).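 Note: compound exposure lasted 48 h before the ATP luminescence read.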 Note: potency is the fitted concentration of half-maximal effect. The settings on record: Potency: A2780 spheroid viability; series mostly up to 46.1 µM. An outline of the steps:
(§2)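 Endpoint: ATP-based luminescence, 48 h drug exposure. Bortezomib at 9.2 uM final as full-kill control; DMSO vehicle as negative control; activity normalized between vehicle and cell-free wells.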

Experiment [7] is described as follows: Identifying Small Molecule Inhibitors of Pancreatic Cancer Stem Cells (Panc1, Adherent) (AID 1259362). Note: potency is the fitted concentration of half-maximal effect. The note with it: Potency: viability; series mostly up to 46.1 µM. The gist of the method:
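Viability is scored by CellTiter-Glo luminescence 48 h after dosing, expressed as percent activity against vehicle and no-cell references. Spheroid formats rely on cells cultured 14 days in stem cell media beforehand.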

The nature of experiment [8]: Identifying Small Molecule Inhibitors of Pancreatic Cancer Stem Cells (Panc1, Spheroid) (AID 1259359).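 Note: potency is the fitted concentration of half-maximal effect; compound exposure lasted 48 h before reading.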 The note with it: Panc1 spheroid cancer stem cell viability. An outline of the steps:
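Luminescent ATP readout (CellTiter-Glo) quantifies surviving cells after a 48 h drug incubation. Normalization uses DMSO wells as no inhibition and media-only wells as full inhibition; bortezomib served as positive control.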

Experiment [9] in a line: Identifying Small Molecule Inhibitors of Pancreatic Cancer Stem Cells (SN12C, Spheroid) (AID 1259360). Note: potency is the fitted concentration of half-maximal effect. The settings on record: Potency: SN12C spheroid viability; series mostly up to 46.1 µM. The gist of the method: as §2

“And” between values parts separate entries of the source, which are not always exact repeats. Identical values can stand only once. Results filed as inconclusive are left out. The source made the active and inactive calls. Calls come from the whole dose curve; as a rule, active = well fitted curve in the direction sought with a large enough effect; inconclusive = small, poorly fitted or top-dose-only effect, or another doubt; inactive = no such curve, though single readings can be large; an effect the other way counts as inactive or inconclusive.

With `CCOc1cc(CC(=O)N[C@@H](CC(C)C)c2ccccc2N2CCCCC2)ccc1C(=O)O`, the Potency result in [1], in experiment [2] and in experiment [3] was “inactive” throughout.

As to `N[C@@H](Cc1cc(I)c(Oc2cc(I)c(O)c(I)c2)c(I)c1)C(=O)O`, the Potency entry in experiment [1], in [2] and in experiment [3] was “inactive” throughout.

Turning to `CCN(CCO)CCCC(C)Nc1ccnc2cc(Cl)ccc12` (configuration not stated), the Potency entry in [1], in experiment [2] and in experiment [4] was “inactive” in each case. For the same molecule, the IC50 (viability decrease) entry in experiment [5] was “inactive”.

As for `Cc1cccc(C#Cc2ccccc2)n1`, the Potency result in experiment [6] and in experiment [4] was “inactive” each time. Further, in experiment [5], the IC50 (viability decrease) entry was “inactive”.

For the molecule `Cc1nc(Nc2ncc(C(=O)Nc3c(C)cccc3Cl)s2)cc(N2CCN(CCO)CC2)n1`, in experiment [7], the Potency was 20900 nM (active).

On to `O=C1c2c(O)cc(O)cc2OC(c2ccc(O)c(O)c2)C1O` (configuration not stated), for which the Potency result in experiment [3] was “inactive”.

As to `O=C(CCc1ccc(O)cc1)c1c(O)cc(O)cc1O`, in experiment [3], the Potency entry is “inactive”.

Regarding `CN(C)C(=O)[C@H](O)[C@H](Cc1ccccc1)NC(=O)c1cc2cc(Cl)ccc2[nH]1`, the Potency entry in [3] is “inactive”.

On to `Nc1ncn([C@H]2C[C@H](O)[C@@H](CO)O2)c(=O)n1`, for which the Potency result in experiment [1], in experiment [2] and in experiment [3] was “inactive” in each case.

Regarding `CCN(CC)CCOc1ccc(Nc2ncc3cc(-c4c(Cl)cccc4Cl)c(=O)n(C)c3n2)cc1`, the Potency is 13200 nM (active) in experiment [6]; 662 nM (active) in [4]; 1050 nM (active) in experiment [8]; 16600 nM (active) in [9]; 296 nM (active) in experiment [7]. Besides, the IC50 (viability decrease) in experiment [5] was 1480 nM (active).

On to `O=C(NCCO[N+](=O)[O-])c1cccnc1`, for which the Potency entry in experiment [1], in experiment [2] and in [3] was “inactive” in each case.

As to `CCOC(=O)C1=C(O)C(=O)N(Cc2ccccc2)C1`, the Potency entry in experiment [6], in [4] and in [9] was “inactive” throughout.

Take `S=c1nc[nH]c2nc[nH]c12`: the Potency result in [2] is “inactive”. Further, the values for the Potency in [4] and in experiment [7] were 38200 nM (active) and 5400 nM (active), respectively. Moreover, the IC50 (viability decrease) in experiment [5] is 1710 nM (active).

With `Cc1c(C(=O)NN2CCCCC2)nn(-c2ccc(Cl)cc2Cl)c1-c1ccc(Cl)cc1`, the Potency entry in experiment [2] was “inactive”.

Consider `O=C(NCC1CCCCN1)c1cc(OCC(F)(F)F)ccc1OCC(F)(F)F` (configuration not stated), for which the Potency entry in experiment [2] was “inactive”.

As for `O=C1NC(=O)C(c2ccccc2[N+](=O)[O-])=C1Nc1ccc(O)c(Cl)c1`, in experiment [3], the Potency entry was “inactive”.

Regarding `Oc1ccc(-c2nc(-c3ccc(F)cc3)c(-c3ccncc3)[nH]2)cc1`, in [3], the Potency entry was “inactive”.

For `Cc1ccc(Nc2nccc(N(C)c3ccc4c(C)n(C)nc4c3)n2)cc1S(N)(=O)=O`, the Potency in experiment [4] was 18700 nM (active). Moreover, the Potency result in experiment [9] was “inactive”.

On to `CC(C)C[C@H](NC(=O)[C@H](Cc1ccccc1)NC(=O)c1cnccn1)B(O)O`, for which the Potency in experiment [1] was 12.6 nM (active) and 6.3 nM (active); in experiment [4], 16.6 nM (active); in experiment [8] it was 1.7 nM (active); in [9] it was 10.5 nM (active); in experiment [7] it was 14.8 nM (active). The IC50 (viability decrease) in experiment [5] is 3.7 nM (active).

With `CN(C)CCc1c[nH]c2ccc(Cn3cncn3)cc12`, the Potency entry in [1], in experiment [2] and in experiment [3] was “inactive” each time.

Regarding `CCCc1cc(=O)[nH]c(=S)[nH]1`, the Potency entry in experiment [1], in experiment [2] and in [3] was “inactive” throughout.

`O=C1CCc2ccc(OCCCCN3CCN(c4cccc(Cl)c4Cl)CC3)cc2N1`: the Potency entry in [2] was “inactive”.

Turning to `CC(C)c1ccc2c(c1)c(SC(C)(C)C)c(CC(C)(C)C(=O)O)n2Cc1ccc(Cl)cc1`, the Potency in experiment [6] and in experiment [8] was 18700 nM (active) each time. The Potency result in experiment [4] and in [7] was “inactive” each time.

In the case of `Cc1cc(Cl)ccc1OCCCC(=O)NO`, the Potency entry in experiment [3] is “inactive”.

In the case of `COc1cc(C(C)=O)ccc1OCCCN1CCC(c2noc3cc(F)ccc23)CC1`, the Potency entry in [3] was “inactive”.

In the case of `C[C@H](Cc1ccc(O)c(O)c1)[C@@H](C)Cc1ccc(O)c(O)c1`, the Potency result in [2] was “inactive”.

`Cc1cc(C2CCCCC2)n(O)c(=O)c1`: in [1], the Potency result was “inactive”. In addition, in experiment [3], the Potency was 6510 nM (active).

Turning to `COCCCOc1ccnc(CS(=O)c2nc3ccccc3[nH]2)c1C` (configuration not stated), the Potency entry in [1], in experiment [2] and in experiment [3] was “inactive” each time.

Values taken from PubChem BioAssay (NCATS).
